# Experimental data taken from PubChem BioAssay (EPA / NIEHS).
# Records with an inconclusive call do not appear. Active and inactive are the calls of the source. How the source made its calls, unless noted: active means hit-call score of the fitted dose curve at least 0.9, where 1 is the maximum; inactive means score below 0.9.
# What was measured:
# [1] = biological target: human Peroxisome Proliferator-activated Receptor delta (PPARd), PPARD (gene 5467) (UniProt Q03181); assay: ATG_PPARd_TRANS: Attagene TRANS-FACTORIAL HepG2 Assay for human Peroxisome Proliferator-activated Receptor delta (PPARd) (AID 2283002; active means hit-call score of the fitted dose curve at least 0.9, where 1 is the maximum)
# Sequence of human Peroxisome Proliferator-activated Receptor delta (PPARd), PPARD (gene 5467) (Q03181 whole entry, looked up): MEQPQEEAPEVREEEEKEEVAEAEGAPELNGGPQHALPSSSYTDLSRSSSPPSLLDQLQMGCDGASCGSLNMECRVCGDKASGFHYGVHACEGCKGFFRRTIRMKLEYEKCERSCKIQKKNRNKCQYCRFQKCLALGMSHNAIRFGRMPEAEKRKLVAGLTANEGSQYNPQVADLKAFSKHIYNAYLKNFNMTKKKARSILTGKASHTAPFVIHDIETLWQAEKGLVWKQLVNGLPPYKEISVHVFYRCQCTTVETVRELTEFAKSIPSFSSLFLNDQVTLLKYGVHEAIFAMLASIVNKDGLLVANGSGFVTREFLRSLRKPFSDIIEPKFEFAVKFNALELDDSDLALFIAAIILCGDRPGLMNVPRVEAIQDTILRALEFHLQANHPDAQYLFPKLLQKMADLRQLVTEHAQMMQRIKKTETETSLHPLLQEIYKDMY
# How it was run: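 Cell-based TRANS reporter: HepG2, transient MRTU transfection, 24 h exposure. Readout = reporter mRNA (RT-PCR/CE, 6-FAM). Gain-of-signal fit vs DMSO control.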
# [2] = read-out: Intercellular Adhesion Molecule 1 (ICAM1), ICAM1 (gene 3383); assay: BSK_3C_ICAM1: BioMAP Diversity Plus: 3C Assay for Intercellular Adhesion Molecule 1 (ICAM1) Biomarker Activity (AID 2283003); conditions: primary human endothelial cells (HUVEC); actives raise or lower the signal
# How it was run: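 ELISA read-out of ICAM-1; HUVEC (primary human), 3C system, 24 h post-dosing; bidirectional fit vs DMSO baseline.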
# [3] = BSK_3C_Proliferation: Cell Proliferation Assessment in the BioMAP Diversity Plus: 3C Assay (AID 2283006); conditions: primary human endothelial cells (HUVEC);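 on AC50: potency may reflect either rise or fall in cell number versus DMSO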
# How it was run: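 HUVEC, sub-confluent; 48 h chemical exposure; 10% TCA fix, 0.1% SRB stain, A560 total protein. Gain or loss of signal fitted both directions vs DMSO control.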
# [4] = biological target: Peroxisome proliferator-activated receptor gamma (Homo sapiens) (UniProt P37231); assay: ATG_PPARg_TRANS: Attagene TRANS-FACTORIAL HepG2 Assay for human Peroxisome Proliferator-activated Receptor-gamma (PPARg) (AID 2283007; active means hit-call score of the fitted dose curve at least 0.9, where 1 is the maximum)
# Sequence of Peroxisome proliferator-activated receptor gamma (Homo sapiens) (P37231 whole entry, looked up, the tested form may be a part): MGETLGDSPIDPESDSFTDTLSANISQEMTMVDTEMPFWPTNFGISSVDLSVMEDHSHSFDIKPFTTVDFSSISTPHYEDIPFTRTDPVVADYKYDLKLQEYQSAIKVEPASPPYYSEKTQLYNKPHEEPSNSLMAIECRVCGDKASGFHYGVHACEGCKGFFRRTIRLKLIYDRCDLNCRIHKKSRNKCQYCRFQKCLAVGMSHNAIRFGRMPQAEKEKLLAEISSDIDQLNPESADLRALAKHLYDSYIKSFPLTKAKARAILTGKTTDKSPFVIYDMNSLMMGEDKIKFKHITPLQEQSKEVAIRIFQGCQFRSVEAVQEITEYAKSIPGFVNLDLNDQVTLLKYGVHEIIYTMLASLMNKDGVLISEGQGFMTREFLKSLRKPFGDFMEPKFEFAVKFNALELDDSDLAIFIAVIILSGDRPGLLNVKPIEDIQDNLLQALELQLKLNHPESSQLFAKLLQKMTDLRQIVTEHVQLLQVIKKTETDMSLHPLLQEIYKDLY
# How it was run: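 Endpoint reflects upward reporter mRNA change versus DMSO controls. Setup: transiently transfected HepG2, GAL4-UAS reporters driven by chimeric NR-Gal4, 24 h incubation, RT-PCR with capillary electrophoresis read-out.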
# [5] = biological target: human Retinoic Acid Receptor gamma (RARg), RARG (gene 5916) (UniProt P13631); assay: ATG_RARg_TRANS: Attagene TRANS-FACTORIAL HepG2 Assay for human Retinoic Acid Receptor gamma (RARg) (AID 2283009; active means hit-call score of the fitted dose curve at least 0.9, where 1 is the maximum)
# Sequence of human Retinoic Acid Receptor gamma (RARg), RARG (gene 5916) (P13631 whole entry, looked up, the tested form may be a part): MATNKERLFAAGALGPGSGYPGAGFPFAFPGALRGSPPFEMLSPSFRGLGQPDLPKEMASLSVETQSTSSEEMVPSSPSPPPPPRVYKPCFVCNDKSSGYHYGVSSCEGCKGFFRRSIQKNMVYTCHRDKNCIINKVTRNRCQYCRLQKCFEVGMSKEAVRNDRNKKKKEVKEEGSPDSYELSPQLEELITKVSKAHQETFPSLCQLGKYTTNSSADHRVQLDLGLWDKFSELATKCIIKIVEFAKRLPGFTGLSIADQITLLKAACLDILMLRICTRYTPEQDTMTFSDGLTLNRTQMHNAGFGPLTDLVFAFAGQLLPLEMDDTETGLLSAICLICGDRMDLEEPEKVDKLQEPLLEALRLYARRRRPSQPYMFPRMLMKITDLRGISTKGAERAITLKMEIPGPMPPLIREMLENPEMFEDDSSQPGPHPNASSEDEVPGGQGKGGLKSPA
# How it was run: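 Readout: reporter transcript levels via RT-PCR, 6-FAM primer-extension labelling, HpaI digestion and capillary electrophoresis. Cells: HepG2 carrying transfected RARg-GAL4 chimera plus UAS reporter set. Dosing 24 h; DMSO negative control.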
# [6] = biological target: Retinoic acid receptor RXR-alpha (Homo sapiens) (UniProt P19793); assay: ATG_RXRa_TRANS: Attagene TRANS-FACTORIAL HepG2 Assay for human Retinoid X Receptor alpha (RXRa) (AID 2283012; active means hit-call score of the fitted dose curve at least 0.9, where 1 is the maximum)
# Sequence of Retinoic acid receptor RXR-alpha (Homo sapiens) (P19793 whole entry, looked up, the tested form may be a part): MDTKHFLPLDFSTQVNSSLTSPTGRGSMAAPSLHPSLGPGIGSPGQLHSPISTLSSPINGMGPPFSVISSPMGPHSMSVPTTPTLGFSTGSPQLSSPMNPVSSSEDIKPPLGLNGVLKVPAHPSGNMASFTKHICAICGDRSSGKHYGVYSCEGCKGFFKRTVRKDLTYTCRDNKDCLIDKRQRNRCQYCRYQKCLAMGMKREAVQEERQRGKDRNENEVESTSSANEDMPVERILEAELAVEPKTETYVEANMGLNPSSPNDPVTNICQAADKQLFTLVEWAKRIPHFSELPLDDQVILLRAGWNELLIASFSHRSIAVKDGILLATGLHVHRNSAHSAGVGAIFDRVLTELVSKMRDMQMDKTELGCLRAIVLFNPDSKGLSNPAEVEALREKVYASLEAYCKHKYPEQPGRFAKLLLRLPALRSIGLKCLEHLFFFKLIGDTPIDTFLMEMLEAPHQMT
# How it was run: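 Read-out: fluorescent reporter-transcript fragments quantified by capillary electrophoresis after RT-PCR. Transiently transfected HepG2 cells carrying GAL4-UAS reporters and NR-GAL4 chimeras were exposed to chemical for 24 h; activity scored as increase over DMSO.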
# [7] = biological target: human Retinoid X Receptor beta (RXRb), RXRB (gene 6257) (UniProt P28702); assay: ATG_RXRb_TRANS: Attagene TRANS-FACTORIAL HepG2 Assay for human Retinoid X Receptor beta (RXRb) (AID 2283013; active means hit-call score of the fitted dose curve at least 0.9, where 1 is the maximum)
# Sequence of human Retinoid X Receptor beta (RXRb), RXRB (gene 6257) (P28702 whole entry, looked up, the tested form may be a part): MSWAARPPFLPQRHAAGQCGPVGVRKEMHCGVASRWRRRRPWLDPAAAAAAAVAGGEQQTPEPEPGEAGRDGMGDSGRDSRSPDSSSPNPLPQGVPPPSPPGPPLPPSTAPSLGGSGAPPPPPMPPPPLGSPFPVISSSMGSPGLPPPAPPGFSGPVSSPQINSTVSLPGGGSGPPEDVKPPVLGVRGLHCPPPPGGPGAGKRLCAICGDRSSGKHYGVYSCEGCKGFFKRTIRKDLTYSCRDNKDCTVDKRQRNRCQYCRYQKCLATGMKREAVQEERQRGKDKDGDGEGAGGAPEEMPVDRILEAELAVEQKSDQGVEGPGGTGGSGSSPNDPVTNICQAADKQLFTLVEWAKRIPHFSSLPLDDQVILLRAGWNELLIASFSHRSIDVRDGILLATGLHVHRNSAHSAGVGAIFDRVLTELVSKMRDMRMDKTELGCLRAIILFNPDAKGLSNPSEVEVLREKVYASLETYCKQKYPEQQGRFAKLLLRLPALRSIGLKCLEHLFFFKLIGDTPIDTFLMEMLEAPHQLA
# How it was run: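 Read-out: reporter mRNA induction via RT-PCR plus capillary electrophoresis fluorescence, analysed as signal increase relative to DMSO. Cells were human HepG2, transiently transfected with GAL4-UAS reporter constructs and chimeric receptor-Gal4 fusions, dosed for 24 h.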
# [8] = biological target: human Thyroid Receptor alpha (THRa1), THRA (gene 7067) (UniProt P10827); assay: ATG_THRa1_TRANS: Attagene TRANS-FACTORIAL HepG2 Assay for human Thyroid Receptor alpha (THRa1) (AID 2283014; active means hit-call score of the fitted dose curve at least 0.9, where 1 is the maximum)
# Sequence of human Thyroid Receptor alpha (THRa1), THRA (gene 7067) (P10827 whole entry, looked up, the tested form may be a part): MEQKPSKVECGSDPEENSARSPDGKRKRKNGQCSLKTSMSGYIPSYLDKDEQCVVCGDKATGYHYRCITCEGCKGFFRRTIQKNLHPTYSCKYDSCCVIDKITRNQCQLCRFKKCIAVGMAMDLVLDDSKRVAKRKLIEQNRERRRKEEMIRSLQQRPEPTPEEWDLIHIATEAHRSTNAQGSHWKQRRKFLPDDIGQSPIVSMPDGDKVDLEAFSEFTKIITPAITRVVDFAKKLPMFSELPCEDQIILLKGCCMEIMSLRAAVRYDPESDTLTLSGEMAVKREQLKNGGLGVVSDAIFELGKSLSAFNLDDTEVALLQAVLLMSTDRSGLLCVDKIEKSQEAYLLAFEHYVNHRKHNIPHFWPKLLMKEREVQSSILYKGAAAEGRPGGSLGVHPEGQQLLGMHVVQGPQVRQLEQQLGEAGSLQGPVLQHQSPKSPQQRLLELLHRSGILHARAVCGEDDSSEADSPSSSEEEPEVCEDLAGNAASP
# How it was run: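 First, HepG2 cells receive multiple GAL4-UAS reporter units and the chimeric receptor. They are then dosed for 24 h, after which RNA is reverse-transcribed, amplified, labelled, HpaI-cut and sized by capillary electrophoresis; gain relative to DMSO is scored.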
# [9] = read-out: E-selectin (Homo sapiens) (UniProt P16581); assay: BSK_3C_Eselectin: BioMAP Diversity Plus: 3C Assay for Eselectin Biomarker Activity (AID 2283015); conditions: primary human endothelial cells (HUVEC); actives raise or lower the signal;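 on outcome: cell surface E-selectin protein quantified by ELISA 24 h after dosing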
# How it was run: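 Human vascular endothelium from umbilical vein is exposed to test chemicals for 24 h. E-selectin levels are read by ELISA and compared with DMSO controls.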
# [10] = read-out: Interleukin-1 alpha (IL1a), IL1A (gene 3552); assay: BSK_BE3C_IL1a: BioMAP Diversity Plus: BE3C Assay for Interleukin-1 alpha (IL1a) Biomarker Activity (AID 2283016); conditions: primary human bronchial epithelial cells; actives raise or lower the signal
# How it was run: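 ELISA read-out of IL-1a from human lung bronchial epithelial primary cells, 24 h post-dose. Gain or loss of signal fitted relative to DMSO negative control.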
# [11] = read-out: Monocyte Chemoattractant Protein-1 (MCP1), CCL2 (gene 6347); assay: BSK_3C_MCP1: BioMAP Diversity Plus: 3C Assay for Monocyte Chemoattractant Protein-1 (MCP1) Biomarker Activity (AID 2283017); conditions: primary human endothelial cells (HUVEC); actives raise or lower the signal
# How it was run: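 Endothelial cells from human umbilical vein are dosed with chemical, cultured 24 h, then assayed for MCP-1 by ELISA; both increases and decreases are modelled against DMSO controls.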
# [12] = read-out: Monocyte Chemoattractant Protein-1 (MCP1), CCL2 (gene 6347); assay: BSK_4H_MCP1: BioMAP Diversity Plus: 4H Assay for Monocyte Chemoattractant Protein-1 (MCP1) Biomarker Activity (AID 2283018); conditions: primary human endothelial cells (HUVEC); actives raise or lower the signal
# How it was run: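 HUVEC primary cells, 24 h post-dose, MCP-1 by ELISA. Gain or loss of signal fitted bidirectionally vs DMSO baseline. Cytotoxicity: SRB stain (0.1% after 10% TCA fixation), read 560 nm, parallel cultures.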
# [13] = read-out: Human Leukocyte Antigen - DR isotype (HLADR), HLA-DRA (gene 3122); assay: BSK_3C_HLADR: BioMAP Diversity Plus: 3C Assay for Human Leukocyte Antigen - DR isotype (HLADR) Biomarker Activity (AID 2283019); conditions: primary human endothelial cells (HUVEC); actives raise or lower the signal;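 on outcome: ELISA of cell-surface HLA-DR on HUVEC 24 h after dosing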
# How it was run: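 Endothelial cells from human umbilical vein are treated with test chemical; after 24 h, HLA-DR levels are measured by ELISA. Data are fitted in both directions using DMSO as the baseline.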
# [14] = read-out: Interleukin-8 (IL8), CXCL8 (gene 3576); assay: BSK_3C_IL8: BioMAP Diversity Plus: 3C Assay for Interleukin-8 (IL8) Biomarker Activity (AID 2283020); conditions: primary human endothelial cells (HUVEC); actives raise or lower the signal
# How it was run: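 HUVEC, 3C stimulation; 24 h compound exposure; IL-8 read by ELISA; gain or loss of signal fitted relative to DMSO control.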
# [15] = read-out: Monokine induced gamma interferon (MIG), CXCL9 (gene 4283); assay: BSK_3C_MIG: BioMAP Diversity Plus: 3C Assay for Monokine induced gamma interferon (MIG) Biomarker Activity (AID 2283021); conditions: primary human endothelial cells (HUVEC); actives raise or lower the signal;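 on AC50: MIG protein level measured by immunoassay in the treated endothelial cultures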
# How it was run: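 HUVEC, 3C system; 24 h chemical exposure; MIG by ELISA; bidirectional fit vs DMSO baseline.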
# [16] = biological target: human Vitamin D Receptor (VDR), VDR (gene 7421) (UniProt P11473); assay: ATG_VDR_TRANS: Attagene TRANS-FACTORIAL HepG2 Assay for human Vitamin D Receptor (VDR) (AID 2283022; active means hit-call score of the fitted dose curve at least 0.9, where 1 is the maximum)
# Sequence of human Vitamin D Receptor (VDR), VDR (gene 7421) (P11473 whole entry, looked up, the tested form may be a part): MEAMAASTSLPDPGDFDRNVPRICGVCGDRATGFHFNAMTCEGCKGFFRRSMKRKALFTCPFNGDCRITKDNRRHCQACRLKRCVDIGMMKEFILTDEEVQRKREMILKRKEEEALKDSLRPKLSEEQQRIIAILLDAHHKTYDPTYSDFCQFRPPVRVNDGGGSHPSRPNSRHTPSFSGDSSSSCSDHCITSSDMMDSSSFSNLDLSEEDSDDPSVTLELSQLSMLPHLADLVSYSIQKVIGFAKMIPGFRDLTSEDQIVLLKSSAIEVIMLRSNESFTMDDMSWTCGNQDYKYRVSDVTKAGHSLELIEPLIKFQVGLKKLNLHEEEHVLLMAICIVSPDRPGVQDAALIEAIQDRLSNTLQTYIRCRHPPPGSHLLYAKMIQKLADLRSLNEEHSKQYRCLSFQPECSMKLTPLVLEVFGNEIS
# How it was run: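 Fluorescence of labelled reporter cDNA fragments, resolved by capillary electrophoresis, gives mRNA induction after 24 h treatment of HepG2 cells carrying transfected Gal4-fusion reporter units. Activity is fitted in the positive direction with DMSO as baseline.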
# [17] = BSK_3C_SRB: Viability Assessment in the BioMAP Diversity Plus: 3C Assay (AID 2283023); conditions: primary human endothelial cells (HUVEC);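 further: cells read 24 h after compound dosing; fitted both ways against DMSO so a hit may be signal rise or drop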
# How it was run: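 Cells were dosed with chemical, cultured 24 h, fixed with 10% TCA, stained with 0.1% SRB and read at 560 nm. Human umbilical vein endothelium was used; DMSO served as negative control and baseline.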
# [18] = biological target: Nuclear receptor subfamily 1 group I member 2 (Homo sapiens) (UniProt O75469); assay: ATG_PXR_TRANS: Attagene TRANS-FACTORIAL HepG2 Assay for human Pregnane X Receptor (PXR) (AID 2283008; active means hit-call score of the fitted dose curve at least 0.9, where 1 is the maximum)
# Sequence of Nuclear receptor subfamily 1 group I member 2 (Homo sapiens) (O75469 whole entry, looked up, the tested form may be a part): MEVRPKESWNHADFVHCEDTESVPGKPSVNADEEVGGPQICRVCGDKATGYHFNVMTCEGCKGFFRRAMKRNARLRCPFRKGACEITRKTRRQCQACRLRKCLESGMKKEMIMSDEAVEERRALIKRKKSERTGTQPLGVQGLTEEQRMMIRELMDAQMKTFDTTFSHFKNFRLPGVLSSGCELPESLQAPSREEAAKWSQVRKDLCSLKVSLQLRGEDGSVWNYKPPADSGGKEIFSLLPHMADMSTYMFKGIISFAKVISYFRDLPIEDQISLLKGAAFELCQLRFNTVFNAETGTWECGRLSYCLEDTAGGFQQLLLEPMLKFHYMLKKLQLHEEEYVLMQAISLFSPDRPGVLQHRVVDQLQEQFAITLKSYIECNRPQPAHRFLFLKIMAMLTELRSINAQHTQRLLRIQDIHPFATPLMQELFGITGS
# How it was run: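 Multiplexed TRANS reporter panel in HepG2; this component tracks PXR-Gal4-driven reporter mRNA after 24 h dosing, measured by RT-PCR with capillary electrophoresis fluorescence, fitted against DMSO.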
# [19] = biological target: human RAR-related Orphan Receptor gamma (RORg), RORC (gene 6097) (UniProt P51449); assay: ATG_RORg_TRANS: Attagene TRANS-FACTORIAL HepG2 Assay for human RAR-related Orphan Receptor gamma (RORg) (AID 2283011; active means hit-call score of the fitted dose curve at least 0.9, where 1 is the maximum)
# Sequence of human RAR-related Orphan Receptor gamma (RORg), RORC (gene 6097) (P51449 whole entry, looked up, the tested form may be a part): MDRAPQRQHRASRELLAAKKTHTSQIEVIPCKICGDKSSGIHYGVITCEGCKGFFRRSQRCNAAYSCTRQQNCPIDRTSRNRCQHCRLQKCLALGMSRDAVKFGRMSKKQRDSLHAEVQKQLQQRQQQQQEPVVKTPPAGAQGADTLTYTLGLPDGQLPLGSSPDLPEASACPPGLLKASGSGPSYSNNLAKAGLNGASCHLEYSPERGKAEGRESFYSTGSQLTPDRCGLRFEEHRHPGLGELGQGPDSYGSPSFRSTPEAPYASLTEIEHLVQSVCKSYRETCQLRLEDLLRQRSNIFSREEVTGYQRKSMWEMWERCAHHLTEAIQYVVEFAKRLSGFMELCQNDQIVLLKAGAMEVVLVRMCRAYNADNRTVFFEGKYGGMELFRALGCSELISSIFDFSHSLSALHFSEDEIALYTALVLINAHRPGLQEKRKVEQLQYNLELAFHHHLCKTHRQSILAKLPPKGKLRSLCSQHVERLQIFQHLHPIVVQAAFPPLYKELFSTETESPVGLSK
# How it was run: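 Activity is scored as increase in GAL4-UAS reporter mRNA over DMSO, detected by fluorescent RT-PCR and capillary electrophoresis in HepG2 cells transiently expressing a RORg-Gal4 chimera, 24 h after dosing.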
# [20] = biological target: human RAR-related Orphan Receptor beta (RORb), RORB (gene 6096) (UniProt Q92753); assay: ATG_RORb_TRANS: Attagene TRANS-FACTORIAL HepG2 Assay for human RAR-related Orphan Receptor beta (RORb) (AID 2283010; active means hit-call score of the fitted dose curve at least 0.9, where 1 is the maximum)
# How it was run: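 HepG2, transient MRTU transfection (GAL4-UAS reporters, exogenous NR-Gal4 chimeras); 24 h compound exposure; total RNA → RT-PCR → 6-FAM primer extension → HpaI digest → CE fluorescence. Positive direction vs DMSO baseline.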
# Sequence of E-selectin (Homo sapiens) (P16581 whole entry, looked up): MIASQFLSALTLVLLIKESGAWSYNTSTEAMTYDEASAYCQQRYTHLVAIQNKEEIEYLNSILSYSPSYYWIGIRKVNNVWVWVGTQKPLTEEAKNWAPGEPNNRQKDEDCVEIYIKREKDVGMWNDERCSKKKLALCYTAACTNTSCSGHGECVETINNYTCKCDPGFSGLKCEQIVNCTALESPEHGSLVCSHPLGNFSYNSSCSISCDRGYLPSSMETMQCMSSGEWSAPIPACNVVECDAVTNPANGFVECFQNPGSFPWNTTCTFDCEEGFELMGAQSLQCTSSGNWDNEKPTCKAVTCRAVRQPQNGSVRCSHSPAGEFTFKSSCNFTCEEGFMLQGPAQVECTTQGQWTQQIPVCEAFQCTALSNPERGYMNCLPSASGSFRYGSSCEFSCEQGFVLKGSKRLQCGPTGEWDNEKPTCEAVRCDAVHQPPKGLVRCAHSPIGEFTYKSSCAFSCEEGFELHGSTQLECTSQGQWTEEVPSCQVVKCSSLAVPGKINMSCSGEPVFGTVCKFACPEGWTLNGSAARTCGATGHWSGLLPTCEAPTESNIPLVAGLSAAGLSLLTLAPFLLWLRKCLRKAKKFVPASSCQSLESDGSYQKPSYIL
smiles,measurement,setting,value
C=CC(=O)OCC(CC)(COC(=O)C=C)COC(=O)C=C,outcome,[1],inactive
same,AC50,[2],2.71 µM (active)
same,AC50,[3],1.7 µM (active)
same,AC50,[4],24.3 µM (active)
same,outcome,[5],inactive
same,outcome,[6],inactive
same,outcome,[7],inactive
same,outcome,[8],inactive
same,AC50,[9],2.37 µM (active)
same,AC50,[10],5.88 µM (active)
same,AC50,[11],2.66 µM (active)
same,AC50,[12],1.9 µM (active)
same,AC50,[13],1.38 µM (active)
same,AC50,[14],3.18 µM (active)
same,AC50,[15],3.68 µM (active)
same,outcome,[16],inactive
same,AC50,[17],2.33 µM (active)
CCCCC(CC)COC(=O)c1c(Br)c(Br)c(Br)c(Br)c1C(=O)OCC(CC)CCCC (stereo not drawn),outcome,[1],inactive
same,outcome,[2],inactive
same,outcome,[3],inactive
same,outcome,[4],inactive
same,outcome,[18],inactive
same,outcome,[19],inactive
same,outcome,[6],inactive
same,outcome,[8],inactive
same,outcome,[9],inactive
same,outcome,[10],inactive
same,outcome,[11],inactive
same,outcome,[12],inactive
same,outcome,[13],inactive
same,outcome,[14],inactive
same,outcome,[15],inactive
same,outcome,[16],inactive
same,outcome,[17],inactive
OCC1CO1 (stereo not drawn),outcome,[1],inactive
same,outcome,[2],inactive
same,outcome,[3],inactive
same,outcome,[4],inactive
same,outcome,[19],inactive
same,outcome,[8],inactive
same,outcome,[9],inactive
same,outcome,[10],inactive
same,outcome,[11],inactive
same,outcome,[12],inactive
same,outcome,[13],inactive
same,outcome,[14],inactive
same,outcome,[15],inactive
same,outcome,[17],inactive
O=S(=O)(F)C(F)(F)C(F)(F)C(F)(F)C(F)(F)C(F)(F)C(F)(F)C(F)(F)C(F)(F)F,outcome,[1],inactive
same,outcome,[2],inactive
same,outcome,[3],inactive
same,outcome,[4],inactive
same,outcome,[5],inactive
same,outcome,[20],inactive
same,outcome,[6],inactive
same,outcome,[8],inactive
same,outcome,[9],inactive
same,outcome,[10],inactive
same,outcome,[11],inactive
same,outcome,[12],inactive
same,outcome,[13],inactive
same,outcome,[14],inactive
same,outcome,[15],inactive
same,outcome,[16],inactive
same,outcome,[17],inactive
OCC(F)(F)OC(F)(F)C(F)(F)OC(F)(F)CO,outcome,[1],inactive
same,outcome,[2],inactive
same,outcome,[3],inactive
same,outcome,[4],inactive
same,outcome,[18],inactive
same,outcome,[5],inactive
same,outcome,[6],inactive
same,outcome,[7],inactive
same,outcome,[9],inactive
same,outcome,[10],inactive
same,outcome,[11],inactive
same,outcome,[12],inactive
same,outcome,[13],inactive
same,outcome,[14],inactive
same,outcome,[15],inactive
same,outcome,[16],inactive
same,outcome,[17],inactive
O=c1ssc(Cl)c1Cl,outcome,[1],inactive
same,AC50,[2],11.3 µM (active)
same,AC50,[3],1.45 µM (active)
same,AC50,[4],33.4 µM (active)
same,outcome,[18],inactive
same,outcome,[20],inactive
same,outcome,[6],inactive
same,outcome,[8],inactive
same,AC50,[9],6.13 µM (active)
same,AC50,[10],12.2 µM (active)
same,AC50,[11],8.43 µM (active)
same,AC50,[12],3.92 µM (active)
same,AC50,[13],3.59 µM (active)
same,AC50,[14],7.48 µM (active)
same,AC50,[15],14.8 µM (active)
same,AC50,[17],5.07 µM (active)
